Screens from PubChem.
Most compounds without a hit are left out; they make up all but 3% or so of the library.
FadD28 binding: inhibitors of FadD28 bisubstrate probe binding, primary screen, biochemical, fluorescence polarization, single point; Mycobacterium tuberculosis FadD28 fatty-acid-AMP ligase; inhibition, % at 12.5 µM; 360,000 compounds, 0.22% hits; AID 588549, 2011; in the data active means inhibition above about 8.5%, passing the limit was not always enough; inconclusive means no clear call, values can overlap the other calls
Mtb FBA inh: Mtb FBA enzyme inhibitors, primary screen, biochemical, fluorescence, strain H37Rv; Fructose-bisphosphate aldolase (Mycobacterium tuberculosis (strain ATCC 25618 / H37Rv)), …; purified M. tuberculosis FBA, fluorescence read-out; inhibition, % at 1 µM; 360,000 compounds, 2.3% hits; in the data active means inhibition above about 27%;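 further: 0% = vehicle and 100% = reference inhibitor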
BioA inh-1: M. tuberculosis BioA enzyme inhibitors, primary screen, biochemical, plate reader, single point, HTS. purified M. tuberculosis BioA enzyme. inhibition, % at 9.99 µM. 360,000 compounds, 0.096% hits; in the data active means inhibition above about 40%; inconclusive means no clear call, values can overlap the other calls
GDH-TPI inh: GDH-TPI coupling enzyme inhibitors, primary screen, artefact control for M. tuberculosis FBA inhibitor project, biochemical, absorbance, full deck; inhibition, % at 4.8 µM; 360,000 compounds, 1.2% hits; GDH-TPI coupled enzyme counterscreen, NADH absorbance; in the data active means inhibition above about 30%;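 further: 0% = DMSO wells and 100% = wells lacking the enzyme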
Rv3671c inh: Rv3671c serine protease inhibitors, primary screen, biochemical, fluorescence polarization, M. tuberculosis H37Rv; P9WHR9; inhibition, % at 5.96 µM; 320,000 compounds, 0.048% hits; AID 2606, 2010; in the data active means inhibition above about 38%;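 further: extracellular domain of Rv3671c used as enzyme; 0% = enzyme with DMSO and 100% = no enzyme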
Target sequence (P9WHR9 whole entry, looked up, the tested form may be a part): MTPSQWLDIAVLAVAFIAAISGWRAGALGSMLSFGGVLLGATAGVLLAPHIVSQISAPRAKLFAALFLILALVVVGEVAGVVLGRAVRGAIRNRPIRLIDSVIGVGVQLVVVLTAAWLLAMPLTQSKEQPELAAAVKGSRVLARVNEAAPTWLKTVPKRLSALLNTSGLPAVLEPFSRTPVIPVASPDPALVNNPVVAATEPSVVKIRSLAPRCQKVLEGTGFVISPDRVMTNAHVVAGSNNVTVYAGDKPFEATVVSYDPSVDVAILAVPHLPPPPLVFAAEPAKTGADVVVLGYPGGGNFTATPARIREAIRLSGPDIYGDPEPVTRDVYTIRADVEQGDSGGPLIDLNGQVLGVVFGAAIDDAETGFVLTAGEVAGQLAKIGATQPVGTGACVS
BioA inh-2: Mtb BioA enzyme inhibitors, dose response, biochemical, plate reader, cherry-pick samples, set 03. max activity, %. shares compounds with BioA inh-1. 310 tested, under 10 active. purified BioA enzyme;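 further: top concentration of the dilution series was 10 µM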
HepG2 cytotox: cytotoxicity in HepG2 cells, dose response, cytotoxicity control, cell-based, plate reader, cherry-pick, two tests | shares compounds with BioA inh-1 | 310 tested, under 10 active | max activity, %
NIH3T3 tox 5: cytotoxicity in NIH3T3 fibroblasts, dose response, cytotoxicity control, cell-based, plate reader, cherry-pick, two tests | shares compounds with BioA inh-1 | activity change, negative = cytotoxicity, % at 26 µM | 310 tested, under 10 active | AID 651900, 2012
An asterisk follows results filed as active; i = inactive; ? = inconclusive; · = no result given. Unless noted, how the calls were made is not given here.

SMILES	FadD28 binding	Mtb FBA inh	BioA inh-1	GDH-TPI inh	Rv3671c inh	BioA inh-2	HepG2 cytotox	NIH3T3 tox 5
C[C@H](CO)N1C[C@H](C)[C@H](CN(C)Cc2ccc(Oc3ccccc3)cc2)Oc2c(NC(=O)Nc3cccc4ccccc34)cccc2C1=O	·	·	-6.6	·	·	·	·	·
CCN(CC)c1ccc2cc(C(=O)c3cccs3)c(=O)oc2c1	1.4	-34.7	90.9*	·	·	-7.4	49.1	-9.0
C[C@@H]1CCCCO[C@H](CN(C)Cc2ccncc2)[C@H](C)CN([C@@H](C)CO)C(=O)c2cc(NC(=O)Nc3ccc4c(c3)OCO4)ccc2O1	·	·	0.6	·	·	·	·	·
COC(=O)C[C@H]1CC[C@@H]2[C@H](COc3ccc(NC(=O)c4cscn4)cc3C(=O)N2C)O1	·	·	0.6	·	·	·	·	·
COc1ccc(-c2nc3n(c2C)CCC3)cc1	0.2	-2.0	·	3.4	6.5	·	·	·
Cc1cccc(CN(C)C[C@H]2OCc3cnnn3CCCC(=O)N([C@H](C)CO)C[C@H]2C)c1	·	·	-1.1	·	·	·	·	·
CN1CCN(C(=O)c2ccc3ccccc3c2)CC1	-0.3	1.6	-0.5	4.4	-2.3	·	·	·
CO[C@@H]1CN(C)C(=O)c2cc(NS(C)(=O)=O)ccc2OC[C@@H](C)N(C)C[C@H]1C	·	·	-0.3	·	·	·	·	·
CSc1ccc(S(=O)(=O)N2CCC(C(=O)Nc3cccnc3)CC2)cc1	-1.2	-1.9	70.7*	5.9	6.5	-6.4	-16.8	3.2
COC(=O)C1C(=O)C=C(Nc2ccc(F)cc2)CC1c1ccc(OC)cc1 (stereo unspecified)	-5.1	-1.4	75.4*	2.5	-6.6	-5.6	7.6	-1.7
Cc1cccc(NC(=O)C2CCCN(c3cnccn3)C2)c1 (stereo unspecified)	-4.1	2.0	0.7	5.6	8.5	·	·	·
C/C=C/c1ccc2c(c1)O[C@@H](CN(C)C(=O)Nc1ccc(F)cc1)[C@@H](C)CN([C@@H](C)CO)S2(=O)=O	·	·	54.6*	·	·	-4.8	i	-13.9
CC(=O)c1ccc(NC(=O)CN2CCN(c3ccccc3)CC2)cc1	-2.8	-1.1	54.7*	-18.2	-7.3	-5.8	8.6	-3.0
Nn1c(SCCOc2ccccc2)nnc1-c1cccnc1	0.2	1.5	73.7*	3.7	-2.2	3.4	-7.6	-4.9
Cc1ccccc1-n1c(SCC(=O)N(C)C2CCS(=O)(=O)C2)nc2ccccc2c1=O (stereo unspecified)	-2.9	-2.8	59.7*	-3.1	2.8	-3.1	17.9	-0.2
C[C@H](CO)N1C[C@H](C)[C@@H](CN(C)S(C)(=O)=O)Oc2ccc(NC(=O)Cc3ccccc3)cc2CC1=O	·	·	-2.2	·	·	·	·	·
O=C(Nc1ccc(F)c(Cl)c1)C1CCCN(c2cnccn2)C1 (stereo unspecified)	-2.5	4.3	41.0*	3.5	-7.4	-3.8	-8.2	-8.8
O=C(O)c1cc(-c2cccc3ccccc23)nc2ccccc12	-5.3	11.3	-0.7	0.0	-5.2	·	·	·
O=C(Nc1ncc2c(n1)CC(c1ccco1)CC2=O)c1ccccc1 (stereo unspecified)	-0.2	6.9	59.8*	6.8	-2.4	-9.0	-14.0	-7.2
CCCOC(=O)c1cccc(NC(=O)c2cccnc2)c1	-2.3	0.9	43.3*	4.6	-5.5	-7.6	7.0	-3.2
CC(=O)c1ccc(C(=O)N2CCCC(Nc3ccccc3)C2)s1 (stereo unspecified)	?	-2.2	64.1*	-1.0	1.2	-8.3	23.8	-0.6
O=C(Nc1ccc(NS(=O)(=O)c2ccccc2)cc1)c1cccnc1	3.5	6.4	51.6*	4.4	0.2	8.9	-9.2	-3.4
O=C(Nc1ccc2c(c1)[C@H]1C[C@@H](CC(=O)N3CCc4ccccc4C3)O[C@H](CO)[C@H]1O2)c1cccnc1	·	·	55.0*	·	·	-3.7	i	-6.7
COc1ccc(/C(O)=C2/C(=O)C(=O)N(CCN3CCOCC3)C2c2cccnc2)cc1OC (stereo unspecified)	-3.7	-1.9	8.6	10.1	-8.7	·	·	·
Cc1cc(=O)oc2c(C)c(OC(=O)c3ccco3)ccc12	1.0	5.5	-1.6	-4.8	2.3	·	·	·
SMILES	FadD28 binding	Mtb FBA inh	BioA inh-1	GDH-TPI inh	Rv3671c inh	BioA inh-2	HepG2 cytotox	NIH3T3 tox 5
COC(=O)Cn1c2ccccc2c2nc(=O)cc(C)n21	-0.4	3.1	·	4.2	1.3	·	·	·
Nn1c(SCc2nc3ccccc3[nH]2)nnc1-c1cccnc1	-6.2	-0.9	59.4*	0.0	1.4	-7.8	-6.3	0.6
Cc1c(CCC(=O)NCCCCCC(=O)O)c(=O)oc2cc3occ(-c4ccccc4)c3cc12	-4.2	6.7	7.4	10.0	·	·	·	·
Cn1nnc2cc(C(=O)N3CCC(c4ccccc4)C3)ccc21 (stereo unspecified)	-2.0	-1.8	65.7*	1.9	-1.4	-9.5	-12.7	-8.4
O=C(NCc1cccc(C(F)(F)F)c1)c1ccc(=O)[nH]c1	2.0	6.3	-0.1	3.7	-11.8	·	·	·
O=C(C[C@@H]1CC[C@H](NC(=O)c2ccncc2)[C@H](CO)O1)NCC1CC1	·	·	-2.4	·	·	·	·	·
O=C(Cc1ccccc1)N1CC[C@@H]2[C@H](CO)Nc3ccc(Br)cc3[C@@H]21	·	·	44.3*	·	·	4.9	i	-10.2
C[C@@H]1CN([C@H](C)CO)C(=O)c2cc(NC(=O)CCC(F)(F)F)ccc2O[C@H]1CN(C)C(=O)NC1CCCCC1	·	·	-2.1	·	·	·	·	·
CC(=O)c1ccc(C(=O)NC2CCCN(Cc3ccccc3F)C2)s1 (stereo unspecified)	-1.5	3.0	46.0*	-1.4	-10.8	-7.1	-8.7	4.6
COc1ccc(-c2ccc([C@@H]3[C@@H](CO)N4CCCCN(C(=O)NC(C)C)C[C@@H]34)cc2)cc1	·	·	-0.1	·	·	·	·	·
CO[C@H]1CC[C@@H]2CCN(C)C(=O)[C@@H](C)[C@H](OC)CN(C)C(=O)c3cc(C#N)ccc3OC[C@@H]1O2	·	·	0.4	·	·	·	·	·
O=C(C1CCOCC1)N1CC[C@@H]2[C@H](CO)Nc3ccc(Br)cc3[C@@H]21	·	·	71.5*	·	·	9.0	i	0.9
